# Test results from PubChem BioAssay AID1159580 (chemical genetic matrix, 2015).
# The campaign covered roughly 5,500 compounds. About 2,000 (36%) were called active. About 18% were inconclusive and are not listed. The list shows a part of the results. Values without a mark were called inactive. Cut-off read from the data, not from the text of the source: active = normalized growth mostly below about 0.91 (no sharp cut-off); inconclusive = no clear call, values can overlap the other calls; inactive = mostly above about 0.92.
# Assay: chemical genetic growth profiling, strain panel (AID 1159580);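 note: tested at 20 µM; growth read once vehicle control cultures reached saturation at 30 °C; 1 = growth at the plate median or of vehicle wells; lower values mean less growth of the strain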
# Settings: S. cerevisiae deletion strains, growth OD
# [1] = locus YAL040C, strain CLN3, stronger effect = lower value
# [2] = locus YCL061C, strain MRC1 (second series), stronger effect = lower value
# [3] = locus YDR363W, strain ESC2, stronger effect = lower value
# [4] = locus YER002W, strain NOP16, stronger effect = lower value
# [5] = locus YGR229C, strain SMI1, stronger effect = lower value
# [6] = locus YNL175C, strain NOP13, stronger effect = lower value
# [7] = locus YNL197C, strain WHI3, stronger effect = lower value
# [8] = locus YNL224C, strain SQS1, stronger effect = lower value
# [9] = locus YOR083W, strain WHI5 (second series), stronger effect = lower value
# [10] = locus YPL241C, strain CIN2, stronger effect = lower value
# [11] = locus YAR019C, strain CDC15, stronger effect = lower value
# [12] = locus YBL105C, strain PKC1, stronger effect = lower value
# [13] = locus YBR135W, strain CKS1, stronger effect = lower value
# [14] = locus YBR136W, strain MEC1, stronger effect = lower value
# [15] = locus YBR160W, strain CDC28, stronger effect = lower value
# [16] = locus YDL017W, strain CDC7, stronger effect = lower value
# [17] = locus YDL028C, strain MPS1, stronger effect = lower value
# [18] = locus YDL101C, strain DUN1, stronger effect = lower value
# [19] = locus YDL108W, strain KIN28, stronger effect = lower value
# [20] = locus YDL132W, strain cdc53, stronger effect = lower value
# [21] = locus YDL214C, strain PRR2, stronger effect = lower value
# [22] = locus YDR052C, strain DBF4, stronger effect = lower value
# [23] = locus YDR054C, strain cdc34, stronger effect = lower value
# [24] = locus YDR226W, strain ADK1, stronger effect = lower value
# [25] = locus YDR477W, strain SNF1, stronger effect = lower value
# [26] = locus YER123W, strain YCK3, stronger effect = lower value
# [27] = locus YER133W, strain GLC7, stronger effect = lower value
# [28] = locus YFL009W, strain cdc4, stronger effect = lower value
# [29] = locus YFL029C, strain CAK1, stronger effect = lower value
# [30] = locus YFR003C, strain YPI1, stronger effect = lower value
# [31] = locus YFR019W, strain FAB1, stronger effect = lower value
# [32] = locus YFR028C, strain CDC14, stronger effect = lower value
# [33] = locus YGR040W, strain KSS1, stronger effect = lower value
# [34] = locus YGR052W, strain FMP48, stronger effect = lower value
# [35] = locus YGR092W, strain DBF2, stronger effect = lower value
# [36] = locus YHR030C, strain SLT2, stronger effect = lower value
# [37] = locus YHR079C, strain IRE1, stronger effect = lower value
# [38] = locus YHR082C, strain KSP1, stronger effect = lower value
# [39] = locus YHR205W, strain SCH9, stronger effect = lower value
# [40] = locus YIL147C, strain SLN1, stronger effect = lower value
# [41] = locus YJL095W, strain BCK1, stronger effect = lower value
# [42] = locus YJL128C, strain PBS2, stronger effect = lower value
# [43] = locus YJL157C, strain FAR1, stronger effect = lower value
# [44] = locus YJR016C, strain ILV3, stronger effect = lower value
# [45] = locus YJR066W, strain TOR1 (second series), stronger effect = lower value
# [46] = locus YJR066W, strain TOR1, stronger effect = lower value
# [47] = locus YKL048C, strain ELM1, stronger effect = lower value
# [48] = locus YKL067W, strain YNK1, stronger effect = lower value
# [49] = locus YKL101W, strain HSL1, stronger effect = lower value
# [50] = locus YKL193C, strain SDS22, stronger effect = lower value
# [51] = locus YKL203C, strain TOR2, stronger effect = lower value
# [52] = locus YLR113W, strain HOG1, stronger effect = lower value
# [53] = locus YLR133W, strain CKI1, stronger effect = lower value
# [54] = locus YLR403W, strain SFP1, stronger effect = lower value
# [55] = locus YML070W, strain DAK1, stronger effect = lower value
# [56] = locus YMR001C, strain CDC5, stronger effect = lower value
# [57] = locus YMR205C, strain PFK2 (second series), stronger effect = lower value
# [58] = locus YMR277W, strain FCP1, stronger effect = lower value
# [59] = locus YNL006W, strain LST8, stronger effect = lower value
# [60] = locus YNL020C, strain ARK1, stronger effect = lower value
# [61] = locus YNL161W, strain CBK1, stronger effect = lower value
# [62] = locus YNL183C, strain NPR1, stronger effect = lower value
# [63] = locus YNL207W, strain RIO2, stronger effect = lower value
# [64] = locus YNL222W, strain SSU72, stronger effect = lower value
# [65] = locus YNL307C, strain MCK1 (second series), stronger effect = lower value
# [66] = locus YOL078W, strain AVO1, stronger effect = lower value
# [67] = locus YOL136C, strain PFK27, stronger effect = lower value
# [68] = locus YOR061W, strain CKA2, stronger effect = lower value
# [69] = locus YOR119C, strain RIO1, stronger effect = lower value
# [70] = locus YOR231W, strain MKK1, stronger effect = lower value
# [71] = locus YOR329C, strain SCD5, stronger effect = lower value
# [72] = locus YPL031C, strain PHO85, stronger effect = lower value
# [73] = locus YPL153C, strain RAD53, stronger effect = lower value
# [74] = locus YPL204W, strain HRR25, stronger effect = lower value
# [75] = locus YPL209C, strain IPL1, stronger effect = lower value
# [76] = locus YPL256C, strain CLN2, stronger effect = lower value
# [77] = locus YPR025C, strain CCL1, stronger effect = lower value
# [78] = locus YPR106W, strain ISR1, stronger effect = lower value
# [79] = locus YPR111W, strain DBF20, stronger effect = lower value
# [80] = strain NNK1, stronger effect = lower value
# [81] = strain TSCII, stronger effect = lower value
smiles,measurement,setting,value
CCCCCC[C@@H]([C@@H](C)O)n1cnc2c(N)ncnc21,normalized growth,[1],1.02
same,normalized growth,[2],1
same,normalized growth,"locus YDR150W, strain NUM1, stronger effect = lower value",1.01
same,normalized growth,[3],1
same,normalized growth,[4],1.01
same,normalized growth,[5],0.945
same,normalized growth,"locus YJR075W, strain HOC1, stronger effect = lower value",0.99
same,normalized growth,"locus YMR263W, strain SAP30, stronger effect = lower value",1
same,normalized growth,"locus YNL128W, strain TEP1, stronger effect = lower value",0.992
same,normalized growth,[6],1.02
same,normalized growth,[7],1.01
same,normalized growth,[8],0.992
same,normalized growth,[9],1.06
same,normalized growth,[10],1
O=C(CSCc1nc(-c2ccc(Cl)cc2)cs1)N/N=C\c1cccs1,normalized growth,[11],0.984
same,normalized growth,[12],0.97
same,normalized growth,[13],0.969
same,normalized growth,[14],0.972
same,normalized growth,[15],0.969
same,normalized growth,[16],0.97
same,normalized growth,[17],0.973
same,normalized growth,[18],0.978
same,normalized growth,[19],0.975
same,normalized growth,[20],0.966
same,normalized growth,[21],0.91
same,normalized growth,[22],0.98
same,normalized growth,[23],0.97
same,normalized growth,[24],0.972
same,normalized growth,[25],0.953
same,normalized growth,[26],0.908
same,normalized growth,[27],0.946
same,normalized growth,[28],0.971
same,normalized growth,[29],0.973
same,normalized growth,[30],0.962
same,normalized growth,[31],0.929
same,normalized growth,[32],0.963
same,normalized growth,[33],0.935
same,normalized growth,[34],0.948
same,normalized growth,[35],0.98
same,normalized growth,[36],1.01
same,normalized growth,[37],1.03
same,normalized growth,[38],0.998
same,normalized growth,[39],0.935
same,normalized growth,[40],0.975
same,normalized growth,[41],0.936
same,normalized growth,[42],0.924
same,normalized growth,[43],0.95
same,normalized growth,[44],0.974
same,normalized growth,[45],0.951
same,normalized growth,[46],1.02
same,normalized growth,[47],0.944
same,normalized growth,[48],0.932
same,normalized growth,[49],0.921
same,normalized growth,[50],0.972
same,normalized growth,[51],1
same,normalized growth,[52],0.831 (active)
same,normalized growth,[53],0.917
same,normalized growth,[54],0.933
same,normalized growth,[55],0.93
same,normalized growth,[56],0.976
same,normalized growth,[57],0.942
same,normalized growth,[58],0.98
same,normalized growth,[59],0.973
same,normalized growth,[60],0.925
same,normalized growth,[61],0.969
same,normalized growth,[62],0.971
same,normalized growth,[63],0.967
same,normalized growth,[64],0.974
same,normalized growth,[65],0.956
same,normalized growth,[66],0.966
same,normalized growth,[67],0.866
same,normalized growth,[68],0.943
same,normalized growth,[69],0.994
same,normalized growth,[70],0.927
same,normalized growth,[71],0.975
same,normalized growth,[72],0.96
same,normalized growth,[73],0.969
same,normalized growth,[74],0.906
same,normalized growth,[75],0.969
same,normalized growth,[76],0.965
same,normalized growth,[77],0.979
same,normalized growth,[78],0.97
same,normalized growth,[79],0.952
same,normalized growth,[80],0.966
same,normalized growth,[81],0.968
CC(C)CSc1nnc(CSCc2nc(-c3ccc(Cl)cc3)cs2)n1C,normalized growth,[11],0.979
same,normalized growth,[12],0.964
same,normalized growth,[13],0.968
same,normalized growth,[14],0.964
same,normalized growth,[15],0.97
same,normalized growth,[16],0.974
same,normalized growth,[17],0.966
same,normalized growth,[18],0.958
same,normalized growth,[19],0.96
same,normalized growth,[20],0.961
same,normalized growth,[21],0.94
same,normalized growth,[22],0.974
same,normalized growth,[23],0.968
same,normalized growth,[24],0.974
same,normalized growth,[25],0.965
same,normalized growth,[26],0.913
same,normalized growth,[27],0.954
same,normalized growth,[28],0.976
same,normalized growth,[29],0.973
same,normalized growth,[30],0.965
same,normalized growth,[31],0.946
same,normalized growth,[32],0.97
same,normalized growth,[33],0.931
same,normalized growth,[34],0.979
same,normalized growth,[35],0.981
same,normalized growth,[36],1.03
same,normalized growth,[37],1.06
same,normalized growth,[38],1.03
same,normalized growth,[39],0.988
same,normalized growth,[40],0.962
same,normalized growth,[41],0.956
same,normalized growth,[42],0.929
same,normalized growth,[43],0.956
same,normalized growth,[44],0.971
same,normalized growth,[45],0.961
same,normalized growth,[46],1.05
same,normalized growth,[47],0.954
same,normalized growth,[48],0.95
same,normalized growth,[49],0.925
same,normalized growth,[50],0.971
same,normalized growth,[51],1.02
same,normalized growth,[52],0.865
same,normalized growth,[53],0.927
same,normalized growth,[54],0.948
same,normalized growth,[55],0.929
same,normalized growth,[56],0.973
same,normalized growth,[57],0.961
same,normalized growth,[58],0.966
same,normalized growth,[59],0.979
same,normalized growth,[60],0.941
same,normalized growth,[61],0.973
same,normalized growth,[62],1.01
same,normalized growth,[63],0.967
same,normalized growth,[64],0.972
same,normalized growth,[65],0.974
same,normalized growth,[66],0.964
same,normalized growth,[67],0.882
same,normalized growth,[68],0.939
same,normalized growth,[69],1.01
same,normalized growth,[70],0.944
same,normalized growth,[71],0.974
same,normalized growth,[72],0.95
same,normalized growth,[73],0.96
same,normalized growth,[74],0.917
same,normalized growth,[75],0.974
same,normalized growth,[76],0.999
same,normalized growth,[77],0.969
same,normalized growth,[78],0.962
same,normalized growth,[79],0.95
same,normalized growth,[80],0.966
same,normalized growth,[81],0.969
CC1(NCC(O)COc2cccc3[nH]ccc23)CCC(C(C)(C)NC(=O)CBr)CC1 (stereo not given),normalized growth,[1],1.04
same,normalized growth,[2],0.993
same,normalized growth,[3],1.03
same,normalized growth,[4],1.03
same,normalized growth,"locus YGR078C, strain PAC10, stronger effect = lower value",1
same,normalized growth,[5],0.997
same,normalized growth,"locus YMR307W, strain GAS1, stronger effect = lower value",0.99
same,normalized growth,[6],1.02
same,normalized growth,[7],1.02
same,normalized growth,[8],1.06
same,normalized growth,"locus YNL322C, strain KRE1, stronger effect = lower value",0.973
same,normalized growth,[9],1.02
same,normalized growth,"locus YPL055C, strain LGE1, stronger effect = lower value",0.968
same,normalized growth,[10],1
